# Hits are enriched below; roughly 2.8% of the tested compounds scored in any of these assays.
# POLI inh: blocks human DNA polymerase iota activity. Q9UNA4. Pol iota fluorescent replication assay, 10 min. Potency, µM (doses to about 115 µM), for inactives: at the highest dose activity, negative = inhibition, actives largely listed as inhibitors. 390,000 tested, 1% active; also: potency is read from the fitted curve at half-maximal effect
#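 Fluorescent replication assay read twice, at 0 min and 10 min after adding 50 nM (final) substrate. Enzyme (10 nM) and compounds were first incubated 15 min at room temperature; enzyme-free buffer wells were negative controls.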
# Pol eta inh: inhibitors of human DNA polymerase eta; Q9Y253; recombinant Pol eta, fluorescent DNA replication assay; Potency, µM (doses to about 114 µM), without a hit: at the top dose activity change, negative = inhibition, hits mostly inhibitors; 390,000 tested, 1.2% active; AID 588591; also: potency is read from the fitted curve at half-maximal effect; % is scaled to controls: 0 for no effect and ±100 for the full control effect
#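 Fluorescent replication assay: 50 nM final substrate added after a 15 min room-temperature compound preincubation with 10 nM enzyme. Signal taken at 0 min and again at 10 min.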
# WRN helicase inh: WRN helicase (human) inhibition | Q14191 | WRN helicase unwinding, fluorescent forked duplex, kinetic | Potency, µM (titrated, usually from 114 µM), without a hit: top-dose activity change, negative = inhibition, most hits filed as inhibitors | 360,000 tested, 0.46% active; also: potency is read from the fitted curve at half-maximal effect; % is scaled to controls: 0 for no effect and ±100 for the full control effect; nearly all actives have a fitted effect of over 55% in size
# Target sequence (Q14191 whole entry, looked up): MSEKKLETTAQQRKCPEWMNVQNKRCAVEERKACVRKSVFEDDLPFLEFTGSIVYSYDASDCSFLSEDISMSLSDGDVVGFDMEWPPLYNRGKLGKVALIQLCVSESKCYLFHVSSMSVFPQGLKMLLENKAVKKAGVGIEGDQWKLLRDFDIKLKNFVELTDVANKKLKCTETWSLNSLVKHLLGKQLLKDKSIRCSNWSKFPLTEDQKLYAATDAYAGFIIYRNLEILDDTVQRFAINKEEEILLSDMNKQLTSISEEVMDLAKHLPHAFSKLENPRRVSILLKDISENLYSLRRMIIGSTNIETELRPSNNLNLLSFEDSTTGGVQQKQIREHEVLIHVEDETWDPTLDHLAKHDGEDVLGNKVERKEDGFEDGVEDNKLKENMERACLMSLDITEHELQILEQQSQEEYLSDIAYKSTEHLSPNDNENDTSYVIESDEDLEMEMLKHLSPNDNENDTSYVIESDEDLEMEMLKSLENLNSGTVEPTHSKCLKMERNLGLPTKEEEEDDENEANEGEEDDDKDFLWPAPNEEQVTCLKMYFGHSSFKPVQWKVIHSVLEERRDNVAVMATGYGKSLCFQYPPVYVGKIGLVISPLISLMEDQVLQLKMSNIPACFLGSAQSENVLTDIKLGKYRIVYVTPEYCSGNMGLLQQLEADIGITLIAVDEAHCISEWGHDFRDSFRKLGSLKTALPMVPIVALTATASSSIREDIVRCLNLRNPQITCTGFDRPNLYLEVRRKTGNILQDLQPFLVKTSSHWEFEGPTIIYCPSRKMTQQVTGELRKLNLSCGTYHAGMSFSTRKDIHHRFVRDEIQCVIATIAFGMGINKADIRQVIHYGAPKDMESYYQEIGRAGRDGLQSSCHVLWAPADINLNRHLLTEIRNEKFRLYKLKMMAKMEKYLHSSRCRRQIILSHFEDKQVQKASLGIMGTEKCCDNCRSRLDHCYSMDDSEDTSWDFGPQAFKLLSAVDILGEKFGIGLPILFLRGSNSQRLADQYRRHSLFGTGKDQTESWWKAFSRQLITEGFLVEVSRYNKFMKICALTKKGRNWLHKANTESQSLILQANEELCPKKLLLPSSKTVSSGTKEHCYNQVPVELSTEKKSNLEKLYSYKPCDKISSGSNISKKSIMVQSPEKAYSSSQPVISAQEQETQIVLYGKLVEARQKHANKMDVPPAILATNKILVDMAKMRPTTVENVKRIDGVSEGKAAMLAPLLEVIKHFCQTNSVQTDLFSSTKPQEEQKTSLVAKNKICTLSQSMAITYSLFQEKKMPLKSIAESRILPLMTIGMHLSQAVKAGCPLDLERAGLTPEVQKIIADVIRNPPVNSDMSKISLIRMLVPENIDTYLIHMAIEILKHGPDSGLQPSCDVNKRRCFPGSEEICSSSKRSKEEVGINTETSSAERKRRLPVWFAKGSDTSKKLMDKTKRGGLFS
#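 Enzyme (20 nM final) and test compound sit together 15 min at room temperature before substrate addition. Substrate is a single-forked duplex oligonucleotide (100 nM) labelled with fluorophore and quencher, with 2 mM ATP; helicase unwinding raises red fluorescence, read kinetically.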
# Pol beta inh: inhibitors of human DNA polymerase beta. P06746. AID 485314. Pol beta primer extension/strand displacement, fluorescence kinetic. 340,000 tested, 1.3% active. Potency, µM (top dose mostly 114 µM), inactives show at the highest dose activity change, negative = inhibition, hits mostly inhibitors; also: potency is read from the fitted curve at half-maximal effect; % is scaled to controls: 0 for no effect and ±100 for the full control effect
#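 Reaction started by 50 nM substrate onto compound-treated Pol beta (10 nM, 15 min preincubation, room temperature); plates read at 0 min and 10 min. Normalized concentration-effect data fitted by four-parameter Hill equation.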
# Pol kappa inh: inhibitors of human DNA polymerase kappa; Q9UBT6; purified Pol kappa, fluorescent DNA synthesis assay, 10 min; Potency, µM (highest dose often 107 µM), inactives show at the top dose activity, negative = inhibition, usual class: inhibitors; 400,000 tested, 0.53% active; AID 588579; also: potency is read from the fitted curve at half-maximal effect; % is scaled to controls: 0 for no effect and ±100 for the full control effect
#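 10 nM Pol kappa was preincubated with compounds for 15 min at room temperature. Reaction started with 50 nM (final) substrate. Fluorescence read kinetically at 0 and 10 min.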
# PI5P4K alpha inh: inhibitors of human PI5P4K alpha | max response, % | PI5P4Kalpha enzyme, ADP-Glo luminescence, 60 min; stronger effect = lower value | P48426 | 330,000 tested, 1.2% active; active = max response of -50% or lower; inconclusive = between -30% and -50%; inactive = -30% or higher; also: value at the top dose of about 77 µM; % is scaled to controls: 0 for no effect and ±100 for the full control effect
#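 Single end-point luminescence (ADP-Glo) quantified ADP from PI5P4Kalpha turnover; ATP 5 microM final, 1 h at RT, 0.1% CHAPS and 0.28 mM EGTA in HEPES pH 7.4.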
# * hit, by the source's call; ? = inconclusive; nt = no result given; ! = repeats disagree; [ ] = remark or other dose. Unless noted, calls follow the shape of the dose curve; as a rule, active = well fitted curve in the direction sought with a large enough effect; inconclusive = small, poorly fitted or top-dose-only effect, or another doubt; inactive = no such curve, though single readings can be large; an effect the other way counts as inactive or inconclusive.
SMILES,POLI inh,Pol eta inh,WRN helicase inh,Pol beta inh,Pol kappa inh,PI5P4K alpha inh
Cc1ccc(-c2n[nH]c(=S)n2/N=C/c2c(C)[nH]n(-c3ccccc3)c2=O)cc1,13.5%,-19.0%,1.1%,1.2%,-4.6%,-57.5*
O=c1c2ccccc2nc2n1CCC2,50.1µM*,?,22.4µM*,16.4%,-9.5%,-2.8
CS(=O)(=O)c1nc([N+](=O)[O-])nn1CCCc1ccccc1,10.4%,-16.6%,-6.4%,nt,-8.4%,-1.5
O=C(NN1C(=O)/C(=C\c2ccc(O)c([N+](=O)[O-])c2)SC1=S)c1ccccc1Cl,?,?,-14.0%[11.6 µM],?,?,-78.0*
C=CCOC(=O)C1=C[C@@H](c2csc3ccccc23)[C@H](CCCO)[C@@H](OCC)O1,9.8%,?,-1.5%,nt,-14.4%,10.1
CCOC(=O)c1nn2c(C(F)(F)F)cc(-c3ccc(C)cc3)nc2c1Cl,3.7%,1.1%,nt,13.0%,-5.2%,nt
O=C(CCN=C1NS(=O)(=O)c2ccccc21)Nc1ccc(Cl)cc1F,17.8%,-1.5%,1.9%,nt,8.4%,-4.5
COc1cc(/C=N/NC(N)=O)cc([N+](=O)[O-])c1O,13.4%,50.1µM*,-29.6%[57.1 µM],?,?,-55.7*
COC(=O)c1ccc(NC(=O)CSc2ccccc2)cc1,-1.7%,-16.2%,-16.1%,18.1%,-9.6%,-11.7
N#C/C(=C/c1cn[nH]c1-c1ccc(Br)cc1)C(=O)O,48.2%,-4.9%,?,-3.9%,3.4%,-76.4*
COc1cc2cc(Oc3ccc4ccc(=O)oc4c3)c(=O)oc2cc1OC(C)=O,-6.1%,?,1.6%,0.3%,-17.5%,-4.5
CCOc1ccccc1NC(=S)N1CCC(NC(=O)C(C)(C)C)CC1,9.9%,-13.3%,-4.1%,-2.1%,5.3%,0.2
O=C(/C=C/c1ccc(Br)cc1)NC(=S)NNC(=O)c1ccco1,6.1%,-5.9%,14.2%,6.5%,4.1%,-52.3*
O=S(=O)(O)c1ccc(NN=Cc2ccccc2O)cc1,?,31.6µM*,-9.3%[11.6 µM],nt,-4.5%,-13.4
CC(C)Cn1c(/C=C/c2ccco2)nc2ccccc21,20.2%,-6.5%,2.6%,28.2µM*,-14.1%,?
CN(C)c1ccc(/C=C/c2ccnc3c2ccc2ccccc23)cc1,30.9%,nt,nt,nt,-6.5%,nt
S=C1NCN(Cc2ccco2)CN1,-14.2%[58.9 µM],-5.5%,-2.9%,16.0%,-6.7%,3.4
COn1c2c(c3c4nonc4ccc31)CCCC2,22.4µM*,-6.4%,-17.0%,-0.6%,-2.7%,nt
NC(=O)COc1ccccc1C(=O)Nc1ccccc1,40.9%,nt,nt,nt,-12.4%,nt
O=C(O)C1Nc2c(C(F)(F)F)ccc(Cl)c2C2C=CCC12 (stereo unspecified),?,?,-11.0%,44.7µM*,-5.6%,-27.1
Cc1nn(-c2ccccc2)nc1C(=O)Oc1cc(C(F)(F)F)nn1-c1ccccc1,?,13.4%,-2.6%,-24.2%,-9.8%,5.6
O=C(O)c1ccc(/C=C/c2nc3ccccc3c(=O)[nH]2)cc1,?,2.4%,-3.3%[57.1 µM],1.3%,-17.2%,1.4
COc1cc(OC)c(/C=C2\SC(=O)N(CC(=O)Nc3ccccc3F)C2=O)c(OC)c1,8.4%,-6.8%,1.9%,28.7%,-6.3%,-0.8
O=[N+]([O-])c1ccc(O)c(-c2nn[nH]n2)c1,?,-10.9%,79.4µM*,0.1%,-8.9%,-53.6*
Cc1cccc(-c2nc(SCCCOc3ccccc3Cl)n3[nH]c(=O)cc3n2)c1,-2.6%,?,nt,?,-13.3%,nt
SMILES,POLI inh,Pol eta inh,WRN helicase inh,Pol beta inh,Pol kappa inh,PI5P4K alpha inh
C/C=C/C=C\C(=O)Nc1cccc(C2=NOC3(C2)C[C@H](C(N)=O)N(C(=O)CC#N)C3)c1 (stereo partly specified),14.1µM*,44.7µM*,44.7µM*,50.1µM*,79.4µM*,-12.6
O=C1C(=O)N(Cc2ccco2)C(c2cccs2)/C1=C(\O)c1cccc([N+](=O)[O-])c1 (stereo unspecified),13.8%,-10.8%,-1.0%,-12.2%,4.2%,-79.0*
C/C=C\C=C/C(=O)Nc1cccc(C2=NOC3(C2)C[C@H](C(N)=O)N(C(=O)Cc2ccc([N+](=O)[O-])cc2)C3)c1 (stereo partly specified),25.1µM*,-16.4%,-13.3%,-8.3%,-10.4%,-57.2*
CCN(CC(=O)Nc1ccc(NC(C)=O)cc1)C(=O)C1(c2ccccc2)CC1,9.3%,-13.4%,-8.1%,nt,-3.6%,1.6
COc1ccccc1Nc1n[nH]c(=S)s1,36.6%,-27.4%,?,31.4%,3.4%,-78.1*
N#C/C(=C/c1cn(-c2ccccc2)nc1-c1cccc(S(=O)(=O)N2CCCC2)c1)C(=O)NCc1ccco1,20µM*,28.2µM*,-7.8%[11.6 µM],50.1µM*,?,?
CCOCCCn1c(=S)[nH]c2cc(C(=O)NCCc3ccccc3)ccc2c1=O,24.6%,-13.5%,-3.6%,-4.3%,-12.0%,-5.1
O=c1[nH]c2ccc(Cl)cc2[nH]1,30.7%,2.3%,7.9%,nt,-3.6%,0.3
COc1cccc(OCc2cc(=O)n3c(-c4ccccc4)csc3n2)c1,-28.9%,-22.1%,nt,20µM*,-23.9%,nt
Cc1ccc(S(=O)(=O)N2CC=C(c3c(C)n(CC(=O)N4CCCC4)c4ccccc34)CC2)cc1C,79.4µM*,-14.0%,nt,-1.9%,-15.1%,nt
c1coc(-c2cnc3ccccc3n2)c1,nt,-13.2%,-4.0%,nt,nt,2.1
S=C(Nc1ccccc1Cl)N(CCN1CCCCC1)Cc1ccco1,143.7%,-1.5%,3.8%,12.0%,1.3%,12.0
Cc1ccc(/C=C/C(=O)O)cc1S(=O)(=O)N(C)CCO,-1.3%,-10.6%,-13.8%,-0.8%,-0.6%,-64.1*
CC(=O)NC1=CC(=O)c2nonc2C1=O,-84.4%,nt,nt,nt,?,nt
COc1cccc(/C(O)=C/c2nc3ccc(C(=O)NCCc4cccc(C)c4)cc3[nH]c2=O)c1,13.7%,-17.6%,70.8µM*,-1.9%,-9.5%,-0.2
N#Cc1c(NCCN)nc(-c2ccco2)c2c1CCCC2,-3.6%,-13.7%,6.0%,56.2µM*,-9.5%,-2.5
COc1ccc(C(=O)NCC(=O)OCC(=O)NCc2ccco2)cc1,-26.5%,?,-9.9%,nt,-20.8%,7.2
COc1ccc(C(C[N+](=O)[O-])c2c(C)cc3ccccn23)cc1 (stereo unspecified),51.3%,7.0%,-32.5%,18.6%,-2.3%,-7.6
